# Hit rate of the full screen: of about 13,000 compounds, about 3,200 (25%) showed an effect of 50% or more. The list shows a part of the results.
# System: P. falciparum stage V gametocytes
# Set-up: BacTiter-Glo ATP luminescence viability of purified stage V gametocytes in 384-well plates, per cent inhibition versus DMSO
# Conditions: 48 h, 5 µM; inhibitor
row,SMILES,% Inhibition
1,CC(C)(C)c1nn(-c2ccccc2)c2[nH]c(=O)c(CNC3CCCCC3)cc12 [TCMDC-123551],7.742%
2,COc1ccc(-c2ccc(NC(=O)c3cccc(Cl)c3)cc2)cc1CNC(C)C [TCMDC-132524],39.19%
3,COc1c(C2CCN(CCCCNC(=O)c3oc(-c4ccc(Cl)cc4)cc3CO)CC2)ccc2c1CCCC2 [TCMDC-134829],-10.73%
4,CCCc1ccc(NC(=O)c2ccc(CN3CCCN(Cc4cccc(O)c4)CC3)cc2)cc1 [TCMDC-136421],2.458%
5,Oc1cc2c(cc1CN1CCN(Cc3cccs3)CC1)CCC2 [TCMDC-125012],1.025%
6,CC(CCCC(=O)Nc1ccc(CC(C)NCCc2cccc(Cl)c2)cc1)NCCc1cccc(Cl)c1 (stereo not drawn) [TCMDC-139798],110.2%
7,Cc1sc(NC(=O)Cc2cccc(C(F)(F)F)c2)nc1-c1cccc(Cl)c1 [TCMDC-125144],54.43%
8,c1cncc(Oc2ccc(Nc3ccnc4cc(-c5cccc(CN6CCCCC6)c5)ccc34)cc2)c1 [TCMDC-138491],61.6%
9,CC(=O)c1ccc(NC(=O)Nc2ccc(N(C)c3ccnc(NC4CC4)n3)cc2)cc1 [TCMDC-138767],82.68%
10,Cc1cccc(Oc2cccc3[nH]nc(N)c23)c1 [TCMDC-131935],-73.01%
11,O=C(/C=C/c1ccc(Cl)c(Cl)c1)NCCCCCN1CCC(n2c(=O)[nH]c3ccccc32)CC1 [TCMDC-139330],-42.06%
12,Cc1ccc(Cn2ncc(NC3CCNCC3)c(Cl)c2=O)cc1NC(=O)Nc1ccc(-c2ccccc2)cc1 [TCMDC-141929],95.66%
13,O=C(/C=C/c1ccc(Cl)c(Cl)c1)NCCCCCN1CCC(NC(=O)Nc2ccc([N+](=O)[O-])cc2)CC1 [TCMDC-135719],-1.594%
14,OC(CNc1ccnc(Nc2ccccc2)n1)c1cccc(C(F)(F)F)c1 (stereo not drawn) [TCMDC-136588],30.58%
15,Cc1cccc2[nH]c(-c3ccc(-c4cccc(NC(=O)c5cncn5C)c4)cc3)nc12 [TCMDC-137057],-16.54%
16,COc1ccc(NC(=O)Nc2nc(-c3ccc(Cl)c(C)c3)cs2)cc1N1CCN(C)CC1 [TCMDC-139155],8.522%
17,C=C(C)C1CC=C(CN2CCCC(n3ccc4cc(NC(=O)c5ccco5)ccc43)CC2)CC1 (stereo not drawn) [TCMDC-135090],-20.08%
18,COc1ccc(NS(=O)(=O)c2ccccc2Br)cc1N1CCN(C)CC1 [TCMDC-139092],-23.57%
19,COc1ccc(S(=O)(=O)Nc2cc(C)cc(Br)c2OC)cc1N1CCN(C(=O)C(Cl)(Cl)Cl)CC1 [TCMDC-139808],8.102%
20,CCOc1ccc(-c2nonc2NC(=O)CC(C)C)cc1OCC [TCMDC-125196],42.86%
21,COc1ccc(-c2cnc(NCc3ccccc3)nc2)cc1CNC1CCN(C)CC1 [TCMDC-134121],34.84%
22,COc1ccc2nc(C)cc(Nc3ccc(Oc4ccc(Cl)c5ccccc45)c(Cl)c3)c2c1 [TCMDC-123856],5.816%
23,CCCCc1ccc2[nH]c(NC(=O)OC)nc2c1 [TCMDC-131798],-12.96%

# Source: paper PMC4552634, “A New Set of Chemical Starting Points with Plasmodium falciparum Transmission-Blocking Potential for Antimalarial Drug Discovery” (PLoS ONE, 2015)
